This is part of a sample that, as a whole, favours compounds with a hit. Of some 83,000 tested, about 20% had one in any assay.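 Values shown are percent growth following 48 h exposure of cells in 96-well plates to a single concentration of compound; below 10 was considered active.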 Unmarked numbers belong to inactive results. Active and inactive are the calls of the source.
Assays:
Assay in all cases: NCI-60 one-dose screen, 48 h (100 = growth as untreated, 0 = no growth, -100 = all killed)
Conditions in all cases: 10 µM unless noted
SK-MEL-2 melanoma = test system: SK-MEL-2 melanoma
EKVX NSCLC = test system: EKVX NSCLC
SN12C renal = test system: SN12C renal
UO-31 renal = test system: UO-31 renal
TK-10 renal = test system: TK-10 renal
ACHN renal = test system: ACHN renal
CAKI-1 renal = test system: CAKI-1 renal
A498 renal = test system: A498 renal
CCRF-CEM leukemia = test system: CCRF-CEM leukemia
MOLT-4 leukemia = test system: MOLT-4 leukemia
SR leukemia = test system: SR leukemia
OVCAR-8 ovarian = test system: OVCAR-8 ovarian
OVCAR-5 ovarian = test system: OVCAR-5 ovarian
OVCAR-4 ovarian = test system: OVCAR-4 ovarian
SK-OV-3 ovarian = test system: SK-OV-3 ovarian
IGROV1 ovarian = test system: IGROV1 ovarian
OVCAR-3 ovarian = test system: OVCAR-3 ovarian
HS 578T breast = test system: HS 578T breast
NCI/ADR-RES ovarian = test system: NCI/ADR-RES ovarian

Row | Compound | growth (SK-MEL-2 melanoma) | growth (EKVX NSCLC) | growth (SN12C renal) | growth (UO-31 renal) | growth (TK-10 renal) | growth (ACHN renal) | growth (CAKI-1 renal) | growth (A498 renal) | growth (CCRF-CEM leukemia) | growth (MOLT-4 leukemia) | growth (SR leukemia) | growth (OVCAR-8 ovarian) | growth (OVCAR-5 ovarian) | growth (OVCAR-4 ovarian) | growth (SK-OV-3 ovarian) | growth (IGROV1 ovarian) | growth (OVCAR-3 ovarian) | growth (HS 578T breast) | growth (NCI/ADR-RES ovarian)
1 | O=C(Cc1ccc2c(c1)OCCO2)Nc1nc2ccc(F)cc2s1 | 70.5% | 93.8% | 70.5% | 62.5% | 117% | 98% | 111% | 104% | 87.3% | 95.1% | 103% | 94.7% | 90.3% | 96.4% | 105% | 48.3% | 104% | 106% | 99%
2 | Cc1cccc(NC2=C(Cl)C(=O)c3nc(C)ccc3C2=O)c1 | -9.34% (active) | 75.7% | -71.2% (active) | -93.3% (active) | 123% | -98.3% (active) | -33.1% (active) | 42.1% | 3.19% (active) | -22.1% (active) | 1.13% (active) | 6.03% (active) | -43% (active) | -97.5% (active) | 74.5% | -54.1% (active) | -31.8% (active) | -16.5% (active) | 13.8%
3 | Nc1nn(C(=O)Nc2ccc(Cc3ccccc3)cc2)c2ccc(Cl)cc12 | 68.7% | 70% | 64.2% | 43.5% | 79.7% | 39.9% | 44% | 106% | 74% | 25.6% | 71.7% | 72.5% | 55.7% | 54.3% | 91% | 76.2% | 76.7% | 92.1% | 67%
4 | CCCCn1c(-c2ccc(C(=O)O/N=C(\N)c3ccc(OC)cc3)cc2)nc(-c2ccccc2)c1-c1ccccc1 | 52.6% | -79.2% (active) | -62.7% (active) | -93.7% (active) | -78.8% (active) | -97.9% (active) | -46.3% (active) | 20.9% | -48.7% (active) | -39.7% (active) | -47.4% (active) | -16.8% (active) | 24.1% | 23.1% | 87% | -70.2% (active) | -6.99% (active) | -8.31% (active) | -39.5% (active)
5 | COc1ccc(C(=O)N=Nc2c(O)n(C)c3ccccc23)cc1 | 114% | 77% | 94.5% | 69.3% | 146% | 91.4% | 82.3% | 99.5% | 94.2% | 99.9% | 80.5% | 95.6% | 105% | 91.9% | 87.2% | 90.2% | 104% | 99.5% | 91.5%
6 | COc1cccc(-c2nc(-c3ccc(NC(=O)C(C)C)cc3)[nH]c2-c2ccnc(Br)c2)c1 | 22% | 45.1% | 61.7% | 12.1% | 54% | 28.8% | 36.2% | 2.23% (active) | 21.8% | 14.3% | -14.5% (active) | 38.1% | 70.2% | 33.3% | 46.4% | 52.1% | 37.3% | -13.2% (active) | 46.7%
7 | COc1cc2oc(-c3ccc(O)cc3)cc(=O)c2c(O)c1-c1c(OC)cc(O)c2c(=O)cc(-c3ccc(O)cc3)oc12 | 51.9% | 85.5% | 15.8% | 14.6% | 75.3% | 49.4% | 26.9% | 83.9% | 44.9% | 32.6% | 5.09% (active) | 28.1% | 101% | 67.8% | 37.5% | 16.7% | 29.3% | 17.5% | 79.6%
8 | CCCCn1c(=O)c(-c2cc(-c3ccc(Cl)cc3)nc(-c3ccc(Cl)cc3)c2)cc2ccc(Cl)cc21 | 123% | 105% | 98.8% | 86.8% | 115% | 104% | 91.6% | 102% | 100% | 100% | 98.1% | 108% | 94.1% | 109% | 99.6% | 105% | 112% | 108% | 95.9%
9 | C/C=C(\C)C(=O)N[C@H]1[C@@H](OC(C)=O)C[C@]2(C)C3CC[C@@]4(C)C(CC[C@@H]4C(C)N(C)C)C3CCC2[C@H]1O (stereo partly drawn) | 97.2% | 62.7% | 75.3% | 10.5% | 65.5% | 67.9% | 65.6% | 85.8% | 39.7% | 65.6% | 51% | 78.6% | 96.7% | 15.3% | 93.6% | 66.4% | 74.9% | 88.6% | 67.9%
10 | COc1cc(Nc2cn[nH]c2-c2ccc(Cl)cc2)cc(OC)c1OC | 32.4% | 62.7% | 52.5% | 32.3% | 67% | 71.1% | 59.9% | 43.3% | 24.3% | 19.7% | 10.1% | 70.2% | 54.6% | 61.5% | 30.9% | 39.8% | 32.1% | 44.1% | -26% (active)
11 | COc1cc2cc(Oc3ccc(NC(=O)Nc4ccc(F)c(C(F)(F)F)c4)cc3)c(C)nc2cc1OCCN1CCOCC1 | 14.8% | 16.2% | 11.6% | 30.1% | 35.1% | 9.37% (active) | 25.8% | 38.7% | 5.44% (active) | 0.0203% (active) | -15.2% (active) | 13.8% | 66.9% | 27.3% | 41.3% | 32.7% | 13% | 65.8% | 12%
12 | CCC(=O)Nc1ccc(-c2nc(-c3cccc(OC)c3)c(-c3ccnc(Br)c3)[nH]2)cc1 | 70.2% | 64.6% | 68.3% | 53.9% | 90.4% | 60.3% | 57.1% | 50.5% | 37.1% | 44.6% | 25.3% | 58.2% | 87% | 46.8% | 101% | 81% | 65.4% | 39.2% | 67.9%
13 | NC1=NC(c2cccc(Br)c2)c2sc3ccc(Cl)cc3c2N1 (stereo not drawn) | 108% | 85.5% | 93.5% | 62.8% | 123% | 92.9% | 79.5% | 104% | 121% | 92.2% | 77.6% | 102% | 103% | 93.5% | 92.1% | 77% | 99.2% | 104% | 103%
14 | Cc1[nH]c(C(=O)Nc2ccc(C(=O)N3CCNCC3)cc2OC(C)C)c(Cl)c1Cl | 106% | 82.8% | 80.1% | 47.9% | 79.2% | 67.7% | 48.8% | 64.4% | 27.7% | 54.1% | -34.3% (active) | 87.1% | 90.3% | 81.9% | 89.3% | 69.5% | 71.4% | 73% | 80.5%
15 | CCCCOc1nc2c(C)cccc2cc1-c1cc(-c2ccc(Cl)cc2)nc(-c2ccc(Cl)cc2)c1 | 102% | 101% | 96% | 95.6% | 108% | 101% | 93.9% | 90.4% | 103% | 103% | 92.2% | 97.4% | 96.6% | 110% | 103% | 105% | 111% | 92.4% | 108%
16 | CC/C=C\C[C@@H]1C/C=C2/C(=O)C=C[C@H]2C/C=C\CCCC(=O)O1 | -39.2% (active) | -25.1% (active) | -28.8% (active) | -91.9% (active) | -42.5% (active) | -86.2% (active) | 9.49% (active) | -88.4% (active) | -28.7% (active) | -24.9% (active) | -30.3% (active) | 4.94% (active) | -32.8% (active) | 5.92% (active) | -8.9% (active) | – | -95.4% (active) | -1.47% (active) | 10.9%
